Bioassay records as filed in PubChem BioAssay.
In the library only some 3.8% were active in any assay of this set; here they are far more common.
ADAM10 inh = inhibitors of human ADAM10. O14672. recombinant ADAM10, EDANS/DABCYL FRET peptide cleavage, 3 h. inhibition, % at 7 µM. 0.62% of 370,000 active. AID 720582;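 active means inhibition above a per-campaign cutoff equal to the mean of compounds falling between control-based bounds plus 3 SD, cut at about 20% in these data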;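 further: 0% = DMSO wells while the 100% control is not disclosed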
rRNA inh HTS = inhibits bacterial ribosomal RNA function over humanized ribosomes. GFP signal change (wild-type ribosome), % (test concentration not listed). 1.6% of 350,000 active. E. coli WT GFP vs humanized-ribosome RFP mutants, fluorescence, 24 h; stronger effect = lower value; DMSO median 0, no signal -100. AID 720706;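 active means significant combined selectivity score with lowered wild-type GFP, culture density cut under 30%, mutant RFP and density less affected; inactive means any of these conditions unmet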
proKLK7 act = activates the human kallikrein-7 zymogen. purified proKLK7, EDANS-DABCYL substrate fluorescence; 100% is mature enzyme control, 0% vehicle. P49862. activation, % at 7 µM. AID 652039. 0.9% of 370,000 active;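 active means activation above the mean of all tested compounds plus 3 SD, computed per campaign excluding outliers beyond control limits, cut at about 13% in these data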
ADAM17 inh = inhibitors of human ADAM17; inhibition, % at 6.95 µM; P78536; recombinant ADAM17, EDANS/DABCYL FRET peptide cleavage; 0.83% of 370,000 active;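 active means inhibition above the mean of compounds lying between control limits plus 3 SD, set per campaign, cut at about 8.5% in these data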;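 further: 0% = DMSO-only wells as the low control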
Target sequence (P78536 215-824 limits assumed): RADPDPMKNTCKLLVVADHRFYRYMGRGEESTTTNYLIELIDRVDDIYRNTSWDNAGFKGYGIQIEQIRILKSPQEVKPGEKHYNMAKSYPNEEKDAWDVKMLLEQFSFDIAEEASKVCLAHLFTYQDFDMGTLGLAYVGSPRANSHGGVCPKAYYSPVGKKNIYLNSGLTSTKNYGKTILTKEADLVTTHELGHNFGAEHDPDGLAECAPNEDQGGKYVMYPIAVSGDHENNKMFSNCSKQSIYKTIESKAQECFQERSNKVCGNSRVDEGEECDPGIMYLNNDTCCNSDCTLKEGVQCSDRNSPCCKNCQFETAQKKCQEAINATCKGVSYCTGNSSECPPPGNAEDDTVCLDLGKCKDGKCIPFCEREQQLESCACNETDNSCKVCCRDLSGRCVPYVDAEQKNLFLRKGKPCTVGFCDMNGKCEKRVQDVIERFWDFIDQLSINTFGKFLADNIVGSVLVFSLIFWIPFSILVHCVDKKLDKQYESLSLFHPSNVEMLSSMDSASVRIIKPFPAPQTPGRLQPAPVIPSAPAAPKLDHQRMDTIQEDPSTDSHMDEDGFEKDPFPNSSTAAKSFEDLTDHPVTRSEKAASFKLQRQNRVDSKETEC
FGF22 binding = binders of recombinant human FGF22 by thermal shift; activity (Tm shift, normalised), % at 9.99 µM; 1.5% of 340,000 active; Q9HCT0; SYPRO orange fluorescence; percent of sucrose octasulfate shift, DMSO zero;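 active means mean Tm shift, scaled 0 neutral to 100 positive control, at about 1.3% or above, every replicate too, limit read from the data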
ADAM10 confirm = confirmation of inhibitors of human ADAM10. 1% of 2,100 active. inhibition, % at 6.95 µM. ADAM10 QFRET peptide cleavage, EDANS fluorescence. shares compounds with ADAM10 inh;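 active means inhibition above about 20% chosen separately for each screening run, limit read from the data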;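 further: 0% = DMSO wells and 100% = marimastat wells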
ADAM17 counter = inhibits human ADAM17 in ADAM10 exosite counter-screen; shares compounds with ADAM10 inh; ADAM17 QFRET peptide cleavage, EDANS fluorescence; inhibition, % at 6.95 µM; 0.5% of 2,100 active;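 active means mean triplicate inhibition above the solvent-only control wells' mean plus 3 SD, cut at about 12% in these data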;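 further: 0% = DMSO wells and 100% = marimastat wells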
ADAM10 counter = inhibits human ADAM10 in ADAM17 exosite counter-screen | shares compounds with ADAM17 inh | recombinant ADAM10, EDANS/DABCYL FRET peptide cleavage, 3 h | inhibition, % at 6.95 µM | 47% of 2,900 active | AID 743256;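 active means mean inhibition over the triplicate runs exceeds the activity threshold set in the earlier primary screen, cut at about 20% in these data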;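 further: 0% = DMSO wells and 100% = marimastat wells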
ADAM17 confirm = confirmation of inhibitors of human ADAM17. 65% of 2,900 active. recombinant ADAM17, EDANS/DABCYL QFRET peptide cleavage. shares compounds with ADAM17 inh. inhibition, % at 6.95 µM. AID 743257;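 active means mean inhibition across replicates above the hit cutoff set in the primary screen, cut at about 8.5% in these data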;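 further: 0% = DMSO wells and 100% = marimastat wells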
Active calls of the source: *; i = inactive; / = no result shown; ! = not active in a repeat.

SMILES	ADAM10 inh	rRNA inh HTS	proKLK7 act	ADAM17 inh	FGF22 binding	ADAM10 confirm	ADAM17 counter	ADAM10 counter	ADAM17 confirm
CN(C)CC#Cc1cccc(-c2nc(C(=O)N3CCN(C)CC3)cc3c2[C@@H](CCO)N(S(=O)C(C)(C)C)C3)c1 (some centres undefined)	/	/	/	/	0	/	/	/	/
COCCNC(=S)N(C)[C@H]1C[C@H]2c3[nH]c4c(-c5ccccc5)cccc4c3CCN2C(=O)[C@H]1[C@H](C)O	-178	8	-8	-46	0	/	/	/	/
C=CCC[C@H](Cc1ccc(F)cc1)C(=O)OC[C@H](Cc1c[nH]c2ccccc12)NC(=O)[C@@H](CC=C)CC(=O)N[C@H](CO)Cc1ccccc1	30*	8	0	12*	0	13	3	38*	22*
Cc1ccc(C2N(C)c3ccccc3-c3nc4ccccc4n32)o1 (centres undefined)	i	/	10	i	/	/	/	/	/
O=C(CSc1nnc(-c2cccs2)n1Cc1ccco1)Nc1ccc(Oc2ccccc2)cc1	21*	/	1	8.7*	/	13	5	28*	14*
OC(c1ccccc1)c1nc(-c2csc3ccccc23)cs1 (centres undefined)	33*	5	0	16*	0	3	1	30*	16*
CCOC(=O)C1CCCN(C(=O)c2ccc3c(c2)OCO3)C1 (centres undefined)	-8	/	0	-5	/	/	/	/	/
COc1ccc(S(=O)(=O)N2CCOCC2)cc1C(=O)Nc1ccc(N2CCCCCC2)cc1	20*	8	-1	4	-1	8	4	/	/
Cc1cccc(COc2ccccc2C(=O)N(C)CC(=O)Nc2cccc(F)c2)c1	23*	-8	0	11*	0	-1	0	16	13*
CC(C)C[C@H](NC(=O)c1nc[nH]c1C(=O)NCc1ccccc1)C(=O)OCc1ccccc1	25*	1	0	10*	0	7	4	35*	16*
C=CC(=O)Nc1cccc(Oc2nc(Nc3ccc(N4CCN(C)CC4)cc3OC)ncc2Cl)c1	-8	-51	-1	-2	-1	/	/	/	/
C[C@@H]1CN(C)C(=O)c2cccnc2O[C@@H]1CN(C)C	/	1	/	/	/	/	/	/	/
O=C(CN1CCN(c2ccccc2O)CC1)Nc1cc(S(=O)(=O)N2CCCC2)ccc1Cl	29*	1	1	8.9*	0	7	3	13	11*
Cc1ccc(-c2[nH]c3ccccc3c2SCCNC(=O)c2ccc(S(=O)(=O)N3CCOCC3)cc2)cc1	24*	1	-3	11*	0	7	2	27*	16*
COc1ccc(CN2CCN(C(=O)c3ccc(S(=O)(=O)NCc4ccco4)cc3)CC2)cc1	-3	-3	0	-3	/	/	/	/	/
C[C@@H]1CN([C@H](C)CO)C(=O)c2cc(/C=C/c3ccccc3)cnc2O[C@@H]1CN(C)C(=O)NC1CCCCC1	/	0	/	/	0	/	/	/	/
CC(C)NC(=O)Nc1cccc2c1O[C@@H](CN(C)C(=O)OC(C)(C)C)[C@@H](C)CN(C)C2=O	/	3	/	/	/	/	/	/	/
COc1ccc(OC)c(NC(=S)NCCC(c2ccccc2)c2ccccc2)c1	21*	1	0	8.7*	/	7	2	23*	22*
COc1cccc(NC(=S)N(Cc2ccccn2)Cc2ccccc2Cl)c1	22*	-2	1	9.3*	0	2	2	24*	13*
CC(=O)Nc1cccc2c1O[C@@H](CN(C)C(=O)NC(C)C)[C@H](C)CN(C)C2=O	/	1	/	/	/	/	/	/	/
Cc1nonc1C1CCCN1Cc1cn[nH]c1-c1ccc(-c2ccccc2)cc1 (centres undefined)	33*	-4	0	17*	0	8	3	30*	19*
